# Hits are enriched below; roughly 3.4% of the tested compounds scored in any of these assays.
# Vif inh: inhibitors of HIV Vif | HEK293T cells, Vif self-association by quenched fluorescence, imaging, 24 h | inhibition, % at 7.49 µM | 340,000 compounds, 0.35% hits | AID 602346; in the data active means inhibition above about 50%, passing the limit was not always enough; inconclusive means no clear call, values can overlap the other calls; inactive means below about 31%
# HSF1 inh: HSF1 inhibition | AID 2098 | activity change, negative = inhibition, % at 7.5 µM (by protocol) | 300,000 compounds, 0.77% hits | NIH3T3-HGL HSE-luciferase, MG132-induced, luminescence 8 h; stronger effect = lower value;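 active means more than half of replicate wells show activity change below -50%, luminescence cut by over half; inconclusive means some wells, but at most half, below -50%; inactive means no replicate well below -50%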;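 further: luciferase reports HSF-1 transcriptional activity via heat shock element; 0% = median of DMSO wells and -100% = zero luminescence signal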
# HSF1 activator: increases HSF-1 driven luciferase reporter signal. 300,000 compounds, 1.7% hits. activation, % at 9 µM. NIH3T3-HGL HSF-1 luciferase reporter, MG132, 8 h; 100% = twice DMSO control signal;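 active means mean replicate activation of at least 50% with a set share of replicates each reaching 50%; inconclusive means only one of those two conditions met; inactive means mean below 50% and too few replicates reaching it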;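 further: 0% = median of the neutral control wells and 100% = twice that signal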
# esBAF inh: SWI/SNF esBAF complex inhibition. mouse ES cells, Bmi1-luciferase knock-in reporter, 24 h; 100% = twice the neutral-well signal. reporter increase, % at 12.5 µM. 350,000 compounds, 2% hits. AID 602393; in the data active means activation above about 40%; inconclusive means no clear call, values can overlap the other calls;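 further: 0% = median of the plate's neutral control wells and 100% = double that signal; a rise in the Bmi1 reporter signal indicates esBAF inhibition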
# Starred values were filed as active, the others as inactive; ? = inconclusive; nt = no result shown.
SMILES,Vif inh,HSF1 inh,HSF1 activator,esBAF inh
Cc1cccc(NC(=O)c2ccc(S(=O)(=O)NCc3ccco3)cc2)n1,-13,nt,nt,56*
CC(C)CC#Cc1ccc2c(c1)O[C@H](CN(C)C(=O)Cc1ccccc1)[C@H](C)CN([C@@H](C)CO)S2(=O)=O,nt,nt,nt,-3
NC(=O)c1cc2ccccc2o/c1=N/NC(=O)c1cccs1,13,5,17,1
O=C(O)c1ccc(NC(=S)NC(=O)c2ccc(-c3ccccc3)cc2)cc1,2,23,24,28
COc1ccc(NC(=O)NC2CCCCCCC2)cc1,-3,20,24,53*
CCS(=O)(=O)N[C@H]1C=C[C@H](CC(=O)NC2Cc3ccccc3C2)O[C@H]1CO,nt,nt,nt,-9
CCOc1ccc(S(=O)(=O)NCc2ccccn2)cc1NC(=O)c1ccccc1,54*,-4,13,nt
O=C(NCc1cccs1)Nc1ccc2c(c1)OCO2,-13,20,9,63*
CCOc1ccc(S(=O)(=O)c2c(C(=O)c3ccccc3)cnc3cc4c(cc23)OCCO4)cc1,2,32,68*,nt
NC(=O)c1ccccc1N/C=C/C(=O)c1ccc(Cl)cc1Cl,nt,20,66*,-11
C/C(CC(=O)Nc1ccc([N+](=O)[O-])cc1)=N\NC(=O)c1ccccc1O,-10,-3,-1,45*
Cc1cc(C(=O)Nc2ccc3c(c2)C(=O)N(C)[C@@H]2CC[C@H](CC(=O)N[C@H](C)c4ccccc4)O[C@@H]2CO3)no1,nt,nt,nt,-4
COc1ccc(C(=O)N2CCN=C2SCc2cccnc2)cc1OC,9,-66*,-75,2
COc1ccc(NC(=O)c2cc([N+](=O)[O-])ccc2O)cc1,1,-73*,-69,nt
COc1ccccc1C(=O)Nc1ccc2ccccc2c1,6,40,66*,nt
COc1ccc(OCc2cccc(C(=O)NN)c2)cc1,1,-66*,-74,-24
Oc1ccccc1C1=NN(c2ccccc2)C(c2ccc(F)cc2)C1 (stereo unspecified),-6,3,-4,0
O=C(O)c1ccc(N=Nc2c(O)[nH]c3ccc(Br)cc23)cc1,5,-21,-22,80*
C[C@H](CO)N1C[C@H](C)[C@@H](CN(C)C(=O)Nc2ccc(C(F)(F)F)cc2)OCCCC[C@H](C)Oc2ccc(NC(=O)Nc3ccc(F)cc3)cc2C1=O,nt,nt,nt,5
CC(C)NC(=O)N(C)C[C@@H]1Oc2c(NC(=O)Nc3ccccc3)cccc2C(=O)N([C@@H](C)CO)C[C@@H]1C,nt,nt,nt,-2
CC(C)(C)OC(=O)N[C@@H](Cc1ccccc1)c1nnc(SCC(=O)c2ccc(Cl)cc2)o1,nt,12,55*,3
COCCn1c(COc2ccc(C)cc2)nc2ccccc21,-7,41,46,64*
COc1cccc(NC(=O)CSc2c3c(nc4ccccc24)CCCC3)c1,4,51,62*,nt
COc1cc(C=C2CCCC(=Cc3ccc(OCC4CO4)c(OC)c3)C2=O)ccc1OCC1CO1 (stereo unspecified),62*,nt,nt,nt
CC1CCCN(c2ccc(C(=O)NCC3CCCO3)cn2)C1 (stereo unspecified),-1,1,8,50*
SMILES,Vif inh,HSF1 inh,HSF1 activator,esBAF inh
Cc1ccccc1Nc1nc(N)nc(CSc2nnnn2C)n1,4,8,17,56*
S=C(NCCc1ccccc1)Nc1cnc2ccccc2c1,-1,16,36,44*
COc1ccc(CN(C(=O)Cn2nnc(-c3ccc(C)o3)n2)C(C(=O)NCC2CCCO2)c2ccco2)cc1 (stereo unspecified),71*,-8,0,nt
C/C=C/c1cnc2c(c1)C(=O)N([C@@H](C)CO)C[C@H](C)[C@@H](CN(C)C(=O)C1CCOCC1)O2,nt,nt,nt,9
COc1cc(/C=N/NC(=O)c2ccc([N+](=O)[O-])cc2Cl)cc(Br)c1O,4,5,46,nt
Cc1ccc(C)c(C(=O)CSc2nc(N)cc(=O)[nH]2)c1,3,-55*,-51,-7
Cc1cc(N/N=C/c2ccc(O)c(C)c2O)nc(-c2ccccc2O)n1,-6,-59*,-62,nt
CCCc1ccc(OCc2nc(-c3ccc(NC(=O)c4ccco4)cc3)no2)cc1,0,16,16,62*
O=C(N/N=C/c1ccc(O)cc1)c1[nH]c2ccc(Br)cc2c1-c1ccccc1,-3,-58*,-69,nt
Cc1coc(C)c1C(=O)Nc1ccc2ccccc2c1,-7,19,?,57*
COc1ccc(NC(=O)N(C)C[C@@H]2Oc3c(NC(=O)c4ccc(-c5nccs5)cc4)cccc3C(=O)N([C@@H](C)CO)C[C@@H]2C)cc1,nt,nt,nt,5
CC(C)n1nnnc1SCC(=O)N1N=C(c2cccs2)CC1c1cccs1 (stereo unspecified),0,nt,nt,71*
Cc1ccc(C)c(N2CCN(C3CCCCC3NS(=O)(=O)c3ccccc3)CC2)c1 (stereo unspecified),-1,1,6,-5
Cc1ccc2c(COC(=O)c3ccccc3F)cc(=O)oc2c1,-9,32,37,-15
Cc1ccc(Nc2cc(C)nc(-c3ccccc3)n2)cc1,nt,20,52*,?
C[C@H](CO)N1C[C@H](C)[C@H](CN(C)Cc2ccc(-c3ccccc3)cc2)OCc2cn(nn2)CCCC1=O,nt,nt,nt,-5
O=C(Nc1ccc2c(c1)OCO2)c1ccc2c(c1)OCO2,0,12,39,nt
c1ccc(-c2ccc(-c3nc(-c4ccccn4)no3)cc2)cc1,nt,-88*,-89,-79
Cc1ccc(C)c(NC2CCCCC2NS(=O)(=O)c2ccccc2)c1 (stereo unspecified),-6,68,83*,-14
Cc1cccc(NC(=O)c2cc3ccccc3oc2=O)c1,6,20,30,-17
O=C(Nc1cccc(-c2ccc(N3CCOCC3)nn2)c1)c1ccc(Cl)cc1,-14,10,25,35
CCCn1c(/C=C/c2ccccc2)nc2ccccc21,-7,nt,nt,18
COn1c(=O)c(-c2ccccc2)[n+]([O-])c2ccccc21,51*,-7,-6,-2
O=C(NN=C1C2CC3CC1CC(Cl)(C3)C2)c1ccccn1,-12,18,18,48*
CCc1ccc(N2CSC3=C(C#N)C(c4cccs4)CC(=O)N3C2)cc1 (stereo unspecified),-9,0,14,0
SMILES,Vif inh,HSF1 inh,HSF1 activator,esBAF inh
NC(=O)CCn1c2ccccc2c2ccccc21,0,-2,-4,nt
C/C(=N\NC(=O)c1ccc2c(c1)OCO2)c1ccc(NS(C)(=O)=O)cc1,0,1,18,51*
CC(=O)c1cccc(NC(=S)NC(=O)c2ccc(Cl)cc2)c1,-3,6,41,nt
Cc1nc2ccc(NC(=O)c3ccccc3)cc2c(=O)n1Cc1ccc(F)cc1,-7,nt,nt,8
S=C(N/N=C/c1ccc(Cl)cc1)N1CCOCC1,-4,4,24,8
NC(=O)c1ccccc1NC(=O)/C=C/c1c(Cl)cccc1Cl,-11,40,83*,33
Cc1ccc(NC(=S)NC(=O)C2CCCC2)cc1C,-2,10,18,nt
CCN(CC)c1ccc(/C=N/N=C(N)N)c(O)c1,65*,-7,-10,nt
